Test results reported in PubChem BioAssay AID651965 (National Center for Advancing Translational Sciences (NCATS), 2013).
About 6,400 (1.9%) of roughly 340,000 compounds were called active. Entries that show only a call come without a potency. Not shown: some 4% with an inconclusive outcome. The call rests on the fitted dose curve; in most records, active means well fitted falling curve with a large enough effect; inconclusive means small, poorly fitted or top-dose-only effect; inactive means no such curve, though single readings can be large or run the other way. This excerpt belongs to a sample that is enriched for actives.

target: ATP-dependent Clp protease proteolytic subunit (Bacillus subtilis (strain 168)) (UniProt P80244); test: qHTS Assay for Activators of ClpP; further: the source files actives as falling curves though it sought activators and does not explain the sign; nearly all actives have a fitted effect of over 65% in size; conditions: purified B. subtilis ClpP, FRET peptide cleavage, 20 min; series mostly up to 57.5 µM
Sequence (P80244 whole entry, looked up): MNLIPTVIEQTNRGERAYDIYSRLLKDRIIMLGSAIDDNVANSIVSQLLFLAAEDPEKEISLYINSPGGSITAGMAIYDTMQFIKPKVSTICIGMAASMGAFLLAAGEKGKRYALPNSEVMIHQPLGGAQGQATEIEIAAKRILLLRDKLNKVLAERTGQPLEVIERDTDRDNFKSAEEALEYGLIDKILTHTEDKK
Outline: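 ClpP 10 microg/mL final, pH 8 Tris/KCl buffer with BSA, glycerol, Tween-20; compound pinned in; FRET-FV substrate; RT 20 min; Ex320/Em430; ΔFRET vs ADEP 5.8 microM, DMSO, no enzyme.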
Potency means the concentration at half of the fitted maximal effect.

SMILES	Potency
CN(Cc1ccccc1)c1ccc(/C=C/c2ccnc3ccccc23)cc1	inactive
COc1ccc(OCC(=O)Nc2nnc(-c3ccco3)s2)cc1	inactive
CCN(Cc1ccncc1)C(=S)Nc1ccccc1C	inactive
NNC(=O)C1CCCn2c1nc1sc3c(c1c2=O)CCCC3 (stereo not given)	inactive
Cc1ccc2oc(=O)ccc2c1	inactive
O=[N+]([O-])c1cc(S(=O)(=O)N2CCCC2)ccc1NN=C1CCCC1	inactive
CCc1ccccc1OCCSc1nc(-c2cccs2)nc2cc(=O)[nH]n12	inactive
CCOC(=O)C1=CC[C@@H](c2ccncc2)N(S(=O)(=O)c2ccc(C)cc2)C1	inactive
CC(C)C[C@@H](COCc1ccc(Cl)cc1)N1CCN(C(=O)c2ccc(Cl)cc2Cl)CCC1=O	inactive
C[C@@H]1CN([C@@H](C)CO)C(=O)CCCn2nncc2CO[C@H]1CN(C)Cc1ccc(C(F)(F)F)cc1	inactive
CCCCNC(=O)c1ccc(-n2c(=S)[nH]c3ccccc3c2=O)cc1	inactive
COc1cc2nc(N3CCCN(C)CC3)nc(NC(C)C)c2cc1OC	inactive
COc1cccc(CNc2nc(NCc3ccccc3OC)nc3ccsc23)c1	inactive
Cc1cc(Br)cn2c(Cc3cccc(F)c3)c(-c3cccc(Br)c3)nc12	inactive
CCOC(=O)N(C)c1c(CC)nc2c(OCc3ccccc3C(=O)OC)cccn12	inactive
Cc1ccc(N(CCC(=O)O)S(=O)(=O)c2cccc(C(F)(F)F)c2)cc1	31.6 µM (active)
COc1ccc(C(=O)Nc2ccccc2C(=O)N2CCN(c3ccccc3)CC2)cc1	inactive
Cc1cc(C)c(S(=O)(=O)NN=C2c3ccccc3[C@H]3Cc4csc[n+]4[C@@H]23)c(C)c1	inactive
COc1ccc(CCc2nc(-c3cccs3)no2)cc1	inactive
O=C(O)Cc1ccc(NCc2ccccc2Cl)cc1	8.91 µM (active)
COc1cccc2c(C)c(C(=O)O)[nH]c12	25.1 µM (active)
Cc1ccccc1N1CCN(CCCOc2ccc3c(C)cc(=O)oc3c2)CC1	35.5 µM (active)

SMILES	Potency
COc1ccc(-n2c(-c3ccc(Cl)cc3)n[nH]c2=S)c(OC)c1	inactive
CC(=O)NC(c1ccccc1)c1nc(-c2cccc(C(C)C)c2)cs1 (stereo not given)	inactive
CCCCCCN1CCN(C2CN(Cc3cn(Cc4ccc(F)cc4)nn3)S(=O)(=O)C2)CC1 (stereo not given)	inactive
C=CCn1c(-c2sc(-c3ccccc3)nc2C)n[nH]c1=S	inactive
Cc1ccccc1OCC(=O)Nc1ccc(S(=O)(=O)N2CCOCC2)cc1	inactive
CC(=O)Nc1cc(-c2cccc(CO)c2)cn2c(-c3cccc(C(F)(F)F)c3)cnc12	inactive
CSc1ccc(-c2c(C#N)c(N)nc3c2c(C)nn3-c2ccccc2)cc1	22.4 µM (active)
COCCCn1c(CCC(=O)O)ccc1-c1ccc(F)cc1	31.6 µM (active)
CC(C)(C)c1ccc(C(=O)NCc2ccco2)cc1	inactive
COc1ccc2c(c1OC)C(=O)N(c1ncn[nH]1)C2	28.2 µM (active)
CCc1nc2ccc(C(=O)N3CCC(O)(Cc4ccccc4)CC3)cn2c1N(C)C(=O)Cc1ccccc1	inactive
COC(=O)c1sccc1NC(=O)CCC1CCCC1	inactive
COc1ccc(C(C(=O)Nc2c(C)cccc2C)N2CCN(c3ccc(C)cc3)CC2)cc1 (stereo not given)	inactive
CCc1c(C)nc2cc(C)[nH]n2c1=O	22.4 µM (active)
CCc1ccc(OCCCn2c(CCCNC(=O)C3CCCCC3)nc3ccccc32)cc1	inactive
CC(C)c1ccc(OCC(O)CN2CCN(c3ccccn3)CC2)cc1 (stereo not given)	inactive
Cc1cc(Br)cn2c(Cc3ccsc3)c(-c3ccc(C#N)cc3)nc12	inactive
O=S1(=O)CCN(Cc2ccccc2)CC1	inactive
CCCc1nc2sc3c(c2c(=O)n1NC(=O)CCCl)CCCC3	inactive
S=C(NCCc1ccccc1)NCc1ccccc1Cl	inactive
Cc1ccc([C@H]2N[C@]3(CCCN(Cc4ccccc4)C3=O)[C@H]3C(=O)N(Cc4ccccc4)C(=O)[C@@H]23)cc1	inactive
O=C(COC(=O)c1ccccc1)c1ccc2c(c1)OCCO2	inactive

SMILES	Potency
C=CCc1c(C)nc2cc(-c3ccccc3)[nH]n2c1=O	inactive
CC1(C(=O)Nc2ccc3c(c2)OCCO3)CSCC(=O)N1CCOc1ccccc1 (stereo not given)	inactive
O=C1C[C@H]2C=CCc3cccc(c32)CN1Cc1ccccc1	inactive
CN1OC[C@@H]2CN(S(=O)(=O)c3cccc4ccccc34)[C@H](c3ccc(N4CCCCC4)cc3)C[C@@H]21	inactive
CC(=O)Nc1ccc(NC(=O)CN2CCCC(C)C2)c(Cl)c1 (stereo not given)	inactive
O=C(/C=C/c1cccs1)NCc1cccnc1	35.5 µM (active)
Cc1nn(-c2ccccc2)nc1C(=O)OCC(=O)N1CCCCC1C (stereo not given)	10 µM (active)
C[C@H]1CN([C@@H](C)CO)C(=O)CCCn2nncc2CO[C@@H]1CN(C)Cc1ccc(Oc2ccccc2)cc1	inactive
O=C(Nc1ccccc1)c1ccc(NC(=O)c2cccs2)cc1	inactive
O=C(COc1ccccc1[N+](=O)[O-])N/N=C/c1ccc[nH]1	31.6 µM (active)
NC(c1csc(NC(=O)Nc2cccc(C(F)(F)F)c2)n1)C1CCCCC1 (stereo not given)	inactive
Cc1cc[n+](C2CCCCC2)cc1	inactive
CCOC(=O)[C@]12CCC=C1N(CCC1=CCCCC1)C(=O)[C@H](CC(=O)NCc1ccc(C)o1)C2	inactive
SCc1nc2ccc(Cl)cc2[nH]1	inactive
COc1ccc(NC(=O)c2sc(=O)n(Cc3ccc(S(=O)(=O)N(C)C)cc3)c2C)cc1	inactive
COC(=O)c1cnn2c(C(F)(F)F)cc(-c3ccco3)nc12	28.2 µM (active)
COc1ccc(Cn2cccc(NC(=O)Nc3ccc(C#N)cc3)c2=O)cc1	12.6 µM (active)
Cc1ccc(C)c(OCCC(=O)OCC(=O)c2ccc3c(c2)NC(=O)CO3)c1	inactive
O=C(NCCOc1ccccc1)N1[C@H]2CC[C@@H]1C=C(c1ccc(F)cc1OCc1ccccc1)C2	inactive
Cc1sc2c(c1C)c(=O)n(-c1ccccc1)c(=O)n2CC(=O)NCC1CCCO1 (stereo not given)	inactive
CCOC(=O)[C@]12CCC=C1N(Cc1ccco1)C(=O)[C@H](CC(=O)N1CCSCC1)C2	inactive
